Screening data (PubChem BioAssay)
This is one part of a sample in which hits are shown more often than they occur.
HT1080-NT tox: kills 2HG-producing HT-1080-NT fibrosarcoma cells. Potency, µM (titrated, usually from 46.1 µM), for inactives: at the top dose activity, negative = less viability, hits mostly cytotoxic. HT-1080-NT fibrosarcoma viability, CellTiter-Glo ATP luminescence, 48 h. 360,000 compounds, 1.6% hits;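 further: NT is the 2HG producing partner of a matched IDH1 knockdown line; potency means the concentration at half of the fitted maximal effect; 0% = DMSO-treated cells and -100% = media-only wells without cells; nearly all actives have a fitted effect of over 55% in size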
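Read-out is CellTiter-Glo luminescence after 10 minutes at room temperature, following 48 hours' compound treatment of HT-1080-NT cells (750 cells/well, RPMI, 5% FBS, 37 degrees C).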
TDP1 cell noCPT: qHTS for Inhibitors of human tyrosyl-DNA phosphodiesterase 1 (TDP1): qHTS in cells in absence of CPT; DT40 Tdp1-/- hTDP1 cells, no CPT, ATP luminescence, 48 h; Potency, µM (series often up to 46.2 µM), inactives show top-dose activity change, negative = growth inhibition, most hits filed as inhibitors; 420,000 compounds, 15% hits; AID 686978, 2013; further: potency means the concentration at half of the fitted maximal effect; nearly all actives have a fitted effect of over 55% in size
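A cellular qHTS used chicken DT40 cells lacking endogenous Tdp1 but carrying stably transfected human TDP1. Compounds were applied without camptothecin, and cell growth kinetics were judged by ATP-dependent luminescence after ≥48 hr.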
IL1B secr inh: inhibitors of inflammasome signaling (IL-1 beta secretion); THP-1 LPS/ATP IL-1B secretion, AlphaLISA, 16 h; active compounds read low; activity change, % at 57.5 µM; 360,000 compounds, 4.7% hits; AID 743279; in the data active means activity change below about -50%; inconclusive means mostly about -30% to -49%
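THP-1 cells pretreated 1 hr with compounds (up to 57.5 uM final), then stimulated with LPS (250 ng/mL final) plus ATP (1.25 mM final); secreted IL-1B measured by AlphaLISA after 16 hr, decreased signal indicating inhibition.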
TDP1 cell CPT: DT40-hTDP1 cell growth loss with CPT. AID 686979. Potency, µM (series often up to 46.2 µM), for inactives: at the highest dose activity change, negative = growth inhibition, usual class: inhibitors. chicken DT40 Tdp1-/-;hTDP1 cells + 20 nM CPT, ATP luminescence, 48 h. 420,000 compounds, 12% hits; further: potency means the concentration at half of the fitted maximal effect; nearly all actives have a fitted effect of over 55% in size
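Chicken DT40 Tdp1-/- cells complemented with human TDP1, 400 cells/well, exposed to compounds plus 20 nM camptothecin for at least 48 h at 37 C; viability read as ATP content by CellTiter-Glo luminescence.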
ALOX12 inh: ALOX12 (human) lipoxygenase inhibition; purified 12hLO, xylenol orange hydroperoxide absorbance; Potency, µM (highest dose often 108 µM), without a hit: at the highest dose activity change, negative = inhibition, usual class: inhibitors; 580,000 compounds, 1.1% hits; AID 1671190; further: potency means the concentration at half of the fitted maximal effect
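Purified human 12hLO at 150 nM in 25 mM Hepes, 0.01% Triton X-100, pH 7.0, preincubated 15 min at room temperature with compound. Reaction started with 40 uM arachidonic acid, 30 min at room temperature. Hydroperoxide measured by Fe-xylenol orange, 573/405 nm absorbance ratio.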
HT1080 IDH1KD tx: toxicity to HT-1080 IDH1 knockdown cells (counter line) | HT-1080 IDH1 knockdown viability, ATP luminescence, 48 h | 360,000 compounds, 2% hits | Potency, µM (doses to about 46.1 µM), for inactives: at the highest dose activity, negative = toxicity, usual class: cytotoxic | AID 686971;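 further: potency means the concentration at half of the fitted maximal effect; 0% = DMSO wells and -100% = cell-free medium wells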
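Viability of IDH1-knockdown HT-1080 fibrosarcoma cells was assessed by CellTiter-Glo after 48 h at 37 °C with titrated compound; concentration-effect curves were classified by fit quality and response size.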
Starred values were filed as active, the others as inactive; u = inconclusive; x = no result given. Unless noted, the call rests on the fitted dose curve; in most records, active means well fitted curve in the direction sought with a large enough effect; inconclusive means small, poorly fitted or top-dose-only effect, or another doubt; inactive means no such curve, though single readings can be large; an effect the other way counts as inactive or inconclusive. Unless noted, on the % scale 0 is the no-effect control and ±100 the full control effect.

SMILES	HT1080-NT tox	TDP1 cell noCPT	IL1B secr inh	TDP1 cell CPT	ALOX12 inh	HT1080 IDH1KD tx
CCOC(=O)C1CCN(c2cc(C)nc3cc(-c4cccc(F)c4)nn23)CC1	8%	u	9	u	-17%	15%
COc1ccc(C(=O)C=Cc2cccs2)c(O)c1	-19%	u	-54*	u	0%	-18%
Cc1ccc(-n2nnnc2-c2cnc(N3CCCC3)nc2C(F)(F)F)cc1	-18%	12µM*	-25	23µM*	29%	u
COc1cccc(OC)c1CN1CC[C@@H]2CN(S(C)(=O)=O)[C@@H]2C1	x	x	x	x	50%	x
COc1cccc(NC(=O)C(=O)NCC(c2ccco2)N2CCc3ccccc3C2)c1 (centres undefined)	5%	u	-7	u	-14%	-11%
CSc1cccc(NC(=O)NC(c2ccccc2)c2nnc(-c3ccccc3Cl)o2)c1 (centres undefined)	x	x	x	x	39%	x
Cc1cc(NC(=S)N(CCN2CCCCC2)Cc2ccco2)ccc1Cl	-23%	u	-97*	u	-12%	-18%
Cc1ccc(NC(=S)N(CCN2CCCCC2)Cc2ccco2)cc1	15%	16µM*	u	u	-18%	11%
Cc1ccc(-n2nnc(C(=O)OCc3ccccc3C)c2C)cc1	x	x	x	x	30%	x
N#Cc1ccccc1OCc1ccc(-c2ccccc2C#N)cc1	x	x	x	x	-22%	x
Cc1nc2c(-c3ccccc3)c(C)nn2c(C)c1CCC(=O)N1CCOCC1	2%	-19%	-9	-6%	-12%	u
COCCNC(=O)CSc1cc(C(=O)NC2CC2)c2ccccc2n1	x	x	x	x	-3%	x
Cc1nc(N2CCN(S(=O)(=O)c3ccccc3C#N)CC2)c2c(-c3ccccc3)csc2n1	-2%	13µM*	-28	u	27%	9%
O=C(NC(=S)Nc1nc(-c2ccccc2)cs1)c1cccnc1	2%	-3%	13	5%	35µM*	16%
COc1cccc(Nc2nccc3[nH]c(-c4ccc(F)c(F)c4)nc23)c1	x	x	x	x	-4%	x
Cc1ccc(C)c(NC(=O)C(Sc2ccccc2)c2ccccc2)c1 (centres undefined)	x	x	x	x	-3%	x
Cc1cc(C)c2nc3sc(C(=O)N4CCOCC4)c(N)c3cc2c1	0.21µM*	0.21µM*	61	0.58µM*	1%	0.052µM*
CC(C)Oc1ccc(S(=O)(=O)N2CCOCC2)cc1NC(=O)C1COc2ccccc2O1 (centres undefined)	-3%	18µM*	-8	21µM*	69%	-14%
Cc1ccc2nc(N3CCN(S(=O)(=O)c4ccc5c(c4)OCCO5)CC3)c(C#N)cc2c1	4%	u	9	11µM*	-4%	5%
Cc1cn2nc(C(=O)N3CCC(C(=O)Nc4ccccc4)CC3)cc2c(=O)[nH]1	x	x	x	x	17%	x
Cc1nnc(SCCn2c(N3CCC(Cc4ccccc4)CC3)nc3c2c(=O)[nH]c(=O)n3C)s1	9%	16µM*	27	u	x	11%
Cc1ccc(C)c(CN2C(=O)c3ccccc3S(=O)(=O)c3ccc(C(=O)NCCC4=CCCCC4)cc32)c1	x	u	x	u	-19%	x
COc1cc(C(CC(=O)N2CCOCC2)c2c(OC)cc(OC)c3ccc(=O)oc23)cc(OC)c1OC (centres undefined)	-2%	-1%	-7	6%	-6%	0%
CCCNC(=O)c1ccc(N2CCC3(CC2)CC(c2ccccc2)=NO3)c(N)c1	-11%	u	0	u	-2%	-1%
COc1ccc2[nH]c(=O)c(CN(Cc3cccnc3)C(=S)NCC3CCCO3)cc2c1 (centres undefined)	-9%	21µM*	-10	18µM*	-25%	-5%
Cc1ccc(C(=O)c2cn(CC(=O)Nc3ccc(C)cc3Cl)c3nc(C)ccc3c2=O)cc1	x	23µM*	x	10µM*	-9%	x
